Source: PubChem BioAssay (NCI)
Compounds without any hit were thinned out: in the full panel of roughly 83,000, 20% have a hit.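 Values shown are percent growth following 48 h exposure of cells in 96-well plates to a single concentration of compound; below 10 was considered active.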 A number with no mark means an inactive call. Activity calls are given as the source filed them.

Legend:
Test in all cases: NCI-60 one-dose screen, 48 h (100 = growth as untreated, 0 = no growth, -100 = all killed)
Details in all cases: 10 µM unless noted
[1] = tested on: SK-MEL-2 melanoma
[2] = tested on: EKVX NSCLC
[3] = tested on: SN12C renal
[4] = tested on: UO-31 renal
[5] = tested on: TK-10 renal
[6] = tested on: ACHN renal
[7] = tested on: CAKI-1 renal
[8] = tested on: A498 renal
[9] = tested on: CCRF-CEM leukemia
[10] = tested on: MOLT-4 leukemia
[11] = tested on: SR leukemia
[12] = tested on: RPMI-8226 leukemia
[13] = tested on: OVCAR-8 ovarian
[14] = tested on: OVCAR-5 ovarian
[15] = tested on: OVCAR-4 ovarian
[16] = tested on: SK-OV-3 ovarian
[17] = tested on: IGROV1 ovarian
[18] = tested on: OVCAR-3 ovarian
[19] = tested on: HS 578T breast
[20] = tested on: NCI/ADR-RES ovarian

Compound	growth [1]	growth [2]	growth [3]	growth [4]	growth [5]	growth [6]	growth [7]	growth [8]	growth [9]	growth [10]	growth [11]	growth [12]	growth [13]	growth [14]	growth [15]	growth [16]	growth [17]	growth [18]	growth [19]	growth [20]
COc1cc(OC)c(/C=C/S(=O)(=O)Cc2ccc(OC)c(N)n2)c(OC)c1	8.32% (active)	37.3%	24.3%	31.9%	33.7%	28.3%	25.5%	-1.72% (active)	9.98% (active)	2.56% (active)	0.349% (active)	33.1%	11%	50.5%	42.1%	5.23% (active)	26.4%	-27.7% (active)	43.8%	10.2%
CCN(CC)CC(C)Nc1ccc([N+](=O)[O-])c2sc3ccccc3c(=O)c12 (stereo not given)	26.8%	34.5%	37.2%	0.595% (active)	49.5%	7.58% (active)	18.1%	29.8%	15.2%	-24% (active)	-32.3% (active)	-29.7% (active)	24.6%	53.9%	32.9%	33.8%	22.3%	36.6%	27.7%	34.7%
O=C(CN1CCN(c2cc3c(cc2F)c(=O)c(C(=O)N/N=C/c2ccccc2)cn3C2CC2)CC1)N/N=C\c1ccccc1	86.1%	66.6%	65.7%	53.3%	89.1%	72%	78.1%	78.7%	60.9%	42.7%	61%	39.2%	73.9%	98.6%	89.8%	124%	54.4%	77%	84.8%	77.1%
COc1ccccc1/C=C(/C(=O)c1ccccc1)c1ccccc1	94.5%	109%	102%	75.4%	119%	99.8%	92.8%	111%	104%	75.1%	94.7%	96.9%	87.7%	128%	94.2%	103%	96.7%	102%	100%	92.1%
CC#CC#Cc1cccc(=O)o1	-47.3% (active)	20.7%	81.6%	40.7%	73.7%	68.5%	4.28% (active)	113%	11.9%	64.9%	-9.17% (active)	45.6%	65.8%	101%	91.6%	104%	65.1%	7.67% (active)	70.9%	90.1%
Oc1c(Cl)cc(Cl)cc1CNc1nccnn1	115%	94.4%	90.4%	93.5%	113%	99.8%	89.6%	88.7%	111%	101%	93.5%	105%	108%	101%	106%	107%	96.3%	92.1%	114%	98.5%
Brc1cccc(-c2cc(-c3ccc4c(c3)OCCO4)[nH]n2)c1	35.8% [25 µM]	20.3% [25 µM]	33.7% [25 µM]	35% [25 µM]	59% [25 µM]	41.4% [25 µM]	25.7% [25 µM]	7.77% [25 µM] (active)	19.5% [25 µM]	50.4% [25 µM]	31.4% [25 µM]	20.8% [25 µM]	29.7% [25 µM]	39.8% [25 µM]	58.6% [25 µM]	39.5% [25 µM]	30.2% [25 µM]	-7.07% [25 µM] (active)	30% [25 µM]	4.14% [25 µM] (active)
CCOC(=O)c1c2c(n3ccc(NC(=O)CCN(CC)CC)cc13)C(=O)c1ncccc1C2=O	29.3%	71.3%	27.6%	28.8%	36.5%	16.1%	23%	46.9%	52.9%	29.3%	-2.86% (active)	51.2%	57.4%	90.5%	63.8%	36.2%	47.3%	74.7%	60.8%	60.2%
Brc1cccc(-c2nc(-c3ccc4c(c3)OCCO4)co2)c1	37.6% [25 µM]	51.5% [25 µM]	54% [25 µM]	70% [25 µM]	84.7% [25 µM]	85.4% [25 µM]	52.3% [25 µM]	23.5% [25 µM]	51.6% [25 µM]	45.4% [25 µM]	37.7% [25 µM]	58.1% [25 µM]	71.8% [25 µM]	81.4% [25 µM]	81% [25 µM]	69.7% [25 µM]	62.1% [25 µM]	32.7% [25 µM]	65.4% [25 µM]	28.5% [25 µM]
O=C1C[C@H](Sc2nc(-c3ccc(F)cc3)cc(C(F)(F)F)n2)[C@H]2CO[C@@H]1O2	107%	107%	92.4%	88.3%	99.2%	88.9%	81.5%	105%	51.1%	78.3%	17.9%	96.9%	97.4%	105%	108%	108%	115%	91.6%	109%	106%
COC(=O)[C@@H]1CC[C@]2(C)[C@H](CC[C@@H]3O[C@@]32C)[C@@]1(C)CC(=O)c1ccoc1	78.2%	105%	92.7%	97%	84%	105%	106%	88.6%	102%	94.8%	86.6%	91.2%	102%	109%	127%	103%	105%	105%	88.2%	103%
COc1ccc(S(=O)(=O)NCCNc2nccc(-c3c(-c4cccc([N+](=O)[O-])c4)nc4sccn34)n2)cc1	100%	82.1%	70.3%	49.3%	108%	62.4%	68.1%	63.7%	75.2%	60.7%	78.4%	74%	83.7%	126%	63.1%	102%	67.3%	88.3%	91.1%	82%
Cc1cc2cc3cc(C)c(N(C)C)cc3[n+](C)c2cc1N(C)C	-22% (active)	52%	10.7%	62.1%	-17.4% (active)	43.8%	47.2%	56.9%	13%	33.9%	76.9%	4.78% (active)	23.4%	63.4%	38.5%	20.2%	-3.39% (active)	-7.45% (active)	33.1%	78.4%
COc1ccc2nc3cc(Cl)ccc3c(NCCNCC(O)CO)c2c1 (stereo not given)	27.9%	42%	5.37% (active)	48.9%	32.3%	26.8%	71.9%	8.45% (active)	25%	12.7%	6.64% (active)	20.6%	23.3%	30.7%	30.5%	32.4%	19.8%	26.2%	49.6%	87.7%
C=C1CC2(OC1=O)C(=O)N(CCCCCCCN1C(=O)C3(CC(=C)C(=O)O3)c3ccccc31)c1ccccc12 (stereo not given)	61.2%	88.4%	-50.9% (active)	-24.6% (active)	45.2%	15.8%	40.3%	53.5%	-14.8% (active)	3.14% (active)	3.28% (active)	-28.1% (active)	9.09% (active)	45.1%	10.2%	112%	10.5%	3.44% (active)	62.3%	32.6%
